The results in this text go back to PubChem BioAssay (NCI).

Assay [1] is described as follows: NCI Yeast Anticancer Drug Screen. Data for the rad50 strain (AID 155).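 Also: 0% = growth of vehicle-only cultures of the same strain.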 As to conditions: S. cerevisiae rad50 strain growth inhibition, active compounds read high. The procedure, abridged:
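Relative growth inhibition (compound vs vehicle) was measured in yeast with a defined repair-gene alteration.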

Assay [2] can be described thus: NCI Yeast Anticancer Drug Screen. Data for the mec2-1 strain (AID 157). As to conditions: S. cerevisiae mec2-1 strain, active compounds read high. Summed up:
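Yeast mec2-1 mutant treated with compound. Readout: growth inhibition vs vehicle controls.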

Assay [3] is described as follows: NCI Yeast Anticancer Drug Screen. Data for the sgs1 mgt1 strain (AID 161).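 Also: 0% = growth of cultures given vehicle only.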 As to conditions: S. cerevisiae sgs1 mgt1 strain, active compounds read high. Summed up: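 Genetically altered yeast, compound exposure, growth inhibition relative to vehicle.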
Assay [4] in a line: NCI Yeast Anticancer Drug Screen. Data for the cln2 rad14 strain (AID 165).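 Also: 0% = growth equal to vehicle treated cultures.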 The settings on record: S. cerevisiae cln2 rad14 strain, active compounds read high. The procedure, abridged:
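cln2 rad14 yeast strain; compound exposure; growth inhibition read vs vehicle controls.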

A short description of assay [5]: NCI Yeast Anticancer Drug Screen. Data for the bub3 strain (AID 167). As to conditions: S. cerevisiae bub3 mutant strain, active compounds read high. Summed up:
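Screening used yeast with an engineered genetic alteration affecting cell cycle control. Compound-exposed cultures were compared with vehicle cultures, and reduced growth was taken as inhibition.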

The nature of assay [6]: NCI Yeast Anticancer Drug Screen. Data for the mlh1 rad18 strain (AID 175). As to conditions: S. cerevisiae mlh1 rad18 strain growth inhibition, active compounds read high. Summed up:
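Yeast w/ defined DNA-repair lesions; compound exposure; growth vs vehicle controls → % inhibition.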

The mark [7] stands for this setting: at 5.0 µM (retest, dose inferred, filed as 0.5).
[8] abbreviates: at 50.0 µM (retest, dose inferred, filed as 5.0).

Compounds without any hit were thinned out: in the full panel of roughly 79,000, 15% have a hit. Values without a mark were called inactive. Active and inactive are the calls of the source. Rule as the data show it: active = growth inhibition above about 70%; inactive = the rest.

For the molecule `C=C(CN(C)C)C(=O)c1ccc(Oc2ccccc2)cc1`, the growth inhibition in assay [1] (setting [7]) is 99% (active); in assay [1] (setting [8]), 100% (active); in assay [1] (at 50.0 µM) it was 99.2% (active); in assay [2] (setting [7]), 99% (active); in assay [2] (setting [8]) it was 100% (active); in assay [2] (at 50.0 µM) it was 99.4% (active). Further, the growth inhibition is 99% (active) in assay [3] (setting [7]); 100% (active) in assay [3] (setting [8]); 59.5% in assay [3] (at 50.0 µM); 71% (active) in assay [4] (setting [7]); 99% (active) in assay [4] (setting [8]); 99.4% (active) in assay [4] (at 50.0 µM). The growth inhibition was 99% (active) in assay [5] (setting [7]); 100% (active) in assay [5] (setting [8]); 98.8% (active) in assay [5] (at 50.0 µM); 98% (active) in assay [6] (setting [7]); 100% (active) in assay [6] (setting [8]); 99.5% (active) in assay [6] (at 50.0 µM).

Take `NC(=O)NNC(=O)NNC(N)=O`: the growth inhibition is -4% in assay [1] (setting [7]); 9% in assay [1] (setting [8]); 0.95% in assay [1] (at 50.0 µM); -2% in assay [2] (setting [7]); 1% in assay [2] (setting [8]); -4.8% in assay [2] (at 50.0 µM). The growth inhibition was 3% in assay [3] (setting [7]); 4% in assay [3] (setting [8]); -20.2% in assay [3] (at 50.0 µM); -1% in assay [4] (setting [7]); 3% in assay [4] (setting [8]); 70.8% (active) in assay [4] (at 50.0 µM). Besides, the growth inhibition was -4% in assay [5] (setting [7]); -8% in assay [5] (setting [8]); -3.5% in assay [5] (at 50.0 µM); -3% in assay [6] (setting [7]); 9% in assay [6] (setting [8]); -3.85% in assay [6] (at 50.0 µM).

On to `Cc1cccc(NC(=O)CCc2ccc(Cl)cc2)n1`, for which the growth inhibition was 2% in assay [1] (setting [7]); 1% in assay [1] (setting [8]); 6.3% in assay [1] (at 50.0 µM); -17% in assay [2] (setting [7]); -6% in assay [2] (setting [8]); 2.55% in assay [2] (at 50.0 µM). Besides, the growth inhibition in assay [3] (setting [7]) is 2%; in assay [3] (setting [8]), 13%; in assay [3] (at 50.0 µM), 0.2%; in assay [4] (setting [7]) it was -6%; in assay [4] (setting [8]) it was -15%; in assay [4] (at 50.0 µM), 41.8%. The growth inhibition in assay [5] (setting [7]) is -1%; in assay [5] (setting [8]), 0%; in assay [5] (at 50.0 µM), 9.9%; in assay [6] (setting [7]), 8%; in assay [6] (setting [8]) it was -7%; in assay [6] (at 50.0 µM) it was -2.8%.

In the case of `CCN(CC)C(=S)N/N=C(/c1ccccc1)c1ccccn1`, the growth inhibition in assay [1] (setting [7]) is 42%; in assay [1] (setting [8]), 96% (active); in assay [1] (at 50.0 µM) it was 70.7% (active); in assay [2] (setting [7]) it was 92% (active); in assay [2] (setting [8]) it was 97% (active); in assay [2] (at 50.0 µM), 76.9% (active). Also, the growth inhibition in assay [3] (setting [7]) was 44%; in assay [3] (setting [8]) it was 97% (active); in assay [3] (at 50.0 µM), 81.8% (active); in assay [4] (setting [7]), 80% (active); in assay [4] (setting [8]) it was 95% (active); in assay [4] (at 50.0 µM) it was 81.8% (active). The growth inhibition in assay [5] (setting [7]) is 95% (active); in assay [5] (setting [8]) it was 96% (active); in assay [5] (at 50.0 µM), 85.2% (active); in assay [6] (setting [7]), 96% (active); in assay [6] (setting [8]) it was 97% (active); in assay [6] (at 50.0 µM), 83.1% (active).

For the molecule `CCCCC(CC)COP(=O)(OCC(CC)CCCC)OCC(CC)CCCC` (stereo not given), the growth inhibition in assay [1] (setting [7]) is 0%; in assay [1] (setting [8]) it was 7%; in assay [1] (at 50.0 µM), 15.8%; in assay [2] (setting [7]), 13%; in assay [2] (setting [8]) it was -7%; in assay [2] (at 50.0 µM) it was 10.6%. Also, the growth inhibition was 9% in assay [3] (setting [7]); 18% in assay [3] (setting [8]); -2.85% in assay [3] (at 50.0 µM); 0% in assay [4] (setting [7]); -3% in assay [4] (setting [8]); 0.85% in assay [4] (at 50.0 µM). Also, the growth inhibition in assay [5] (setting [7]) was -5%; in assay [5] (setting [8]), -11%; in assay [5] (at 50.0 µM), -6.75%; in assay [6] (setting [7]) it was -4%; in assay [6] (setting [8]) it was -12%; in assay [6] (at 50.0 µM) it was 29.1%.

For the molecule `C/C(=N\NC(=S)N1CCC(O)CC1)c1ccccn1`, the growth inhibition in assay [1] (setting [7]) was 14%; in assay [1] (setting [8]) it was 93% (active); in assay [1] (at 50.0 µM) it was 99% (active); in assay [2] (setting [7]), 14%; in assay [2] (setting [8]), 94% (active); in assay [2] (at 50.0 µM), 99.5% (active). Moreover, the growth inhibition in assay [3] (setting [7]) was 40%; in assay [3] (setting [8]), 99% (active); in assay [3] (at 50.0 µM) it was 99.2% (active); in assay [4] (setting [7]), 16%; in assay [4] (setting [8]) it was 95% (active); in assay [4] (at 50.0 µM), 98.2% (active). The growth inhibition in assay [5] (setting [7]) was 39%; in assay [5] (setting [8]), 97% (active); in assay [5] (at 50.0 µM) it was 98.8% (active); in assay [6] (setting [7]), 28%; in assay [6] (setting [8]), 98% (active); in assay [6] (at 50.0 µM) it was 98.8% (active).

In the case of `CC/C(=C(/CC)c1ccc(O)cc1)c1ccc([O-])cc1.CC/C(=C(/CC)c1ccc(O)cc1)c1ccc([O-])cc1.O=C([CH-]C(=O)c1ccccc1)c1ccccc1.O=C([CH-]C(=O)c1ccccc1)c1ccccc1.[Ti+4]`, the growth inhibition in assay [1] (setting [7]) is 64%; in assay [1] (setting [8]), 95% (active); in assay [1] (at 50.0 µM) it was 88.8% (active); in assay [2] (setting [7]), 60%; in assay [2] (setting [8]) it was 97% (active); in assay [2] (at 50.0 µM), 92% (active). The growth inhibition in assay [3] (setting [7]) was 74% (active); in assay [3] (setting [8]), 98% (active); in assay [3] (at 50.0 µM) it was 92.8% (active); in assay [4] (setting [7]), 56%; in assay [4] (setting [8]), 96% (active); in assay [4] (at 50.0 µM), 91.5% (active). In addition, the growth inhibition in assay [5] (setting [7]) was 78% (active); in assay [5] (setting [8]), 98% (active); in assay [5] (at 50.0 µM), 90.2% (active); in assay [6] (setting [7]), 80% (active); in assay [6] (setting [8]), 93% (active); in assay [6] (at 50.0 µM), 89% (active).

As for `Oc1ccc(-c2ccccc2)cc1O`, the growth inhibition in assay [1] (setting [7]) is 23%; in assay [1] (setting [8]) it was 99% (active); in assay [1] (at 50.0 µM), 76.1% (active); in assay [2] (setting [7]), 13%; in assay [2] (setting [8]), 100% (active); in assay [2] (at 50.0 µM), 82% (active). Also, the growth inhibition in assay [3] (setting [7]) was 12%; in assay [3] (setting [8]), 99% (active); in assay [3] (at 50.0 µM), 89% (active); in assay [4] (setting [7]), -3%; in assay [4] (setting [8]) it was 99% (active); in assay [4] (at 50.0 µM) it was 1.55%. Further, the growth inhibition in assay [5] (setting [7]) was -6%; in assay [5] (setting [8]), 99% (active); in assay [5] (at 50.0 µM), 46.5%; in assay [6] (setting [7]), 27%; in assay [6] (setting [8]), 99% (active); in assay [6] (at 50.0 µM), 81.4% (active).

As to `O=C(CCl)Oc1ccc(Sc2ccc(OC(=O)CCl)cc2)cc1`, the growth inhibition was 6% in assay [1] (setting [7]); 97% (active) in assay [1] (setting [8]); 98.7% (active) in assay [1] (at 50.0 µM); 12% in assay [2] (setting [7]); 98% (active) in assay [2] (setting [8]); 98.3% (active) in assay [2] (at 50.0 µM). Besides, the growth inhibition in assay [3] (setting [7]) was 10%; in assay [3] (setting [8]), 97% (active); in assay [3] (at 50.0 µM) it was 98.8% (active); in assay [4] (setting [7]), 13%; in assay [4] (setting [8]) it was 94% (active); in assay [4] (at 50.0 µM), 96.3% (active). The growth inhibition in assay [5] (setting [7]) is 1%; in assay [5] (setting [8]), 99% (active); in assay [5] (at 50.0 µM) it was 99.4% (active); in assay [6] (setting [7]), 7%; in assay [6] (setting [8]) it was 99% (active); in assay [6] (at 50.0 µM) it was 97.9% (active).

Take `COc1cc(/C=C/C2=C(C)C(=O)CC(c3cc(OC)c(OC)c(OC)c3)C2C)cc(OC)c1OC` (stereo not given): the growth inhibition is 2% in assay [1] (setting [7]); -1% in assay [1] (setting [8]); -6.25% in assay [1] (at 50.0 µM); -5% in assay [2] (setting [7]); 22% in assay [2] (setting [8]); -1.7% in assay [2] (at 50.0 µM). Also, the growth inhibition in assay [3] (setting [7]) was 0%; in assay [3] (setting [8]), 25%; in assay [3] (at 50.0 µM) it was 15.4%; in assay [4] (setting [7]) it was -8%; in assay [4] (setting [8]), -27%; in assay [4] (at 50.0 µM), 75.8% (active). Also, the growth inhibition in assay [5] (setting [7]) is -2%; in assay [5] (setting [8]), 7%; in assay [5] (at 50.0 µM) it was 2.1%; in assay [6] (setting [7]), 0%; in assay [6] (setting [8]) it was -102%; in assay [6] (at 50.0 µM), 42.6%.
